In PubChem BioAssay (EPA / NIEHS):
Several values for one entry are separate records, joined by “and”; a condition that tells them apart may be missing. Identical values can stand only once. Some compounds were tested as several samples or in several runs, with calls that do not always agree. Activity calls are given as the source filed them. The calls were made as follows: active = hit-call score of the fitted dose curve at least 0.9, where 1 is the maximum; inactive = score below 0.9.

How the values were obtained:
[1] = APR_HepG2_NuclearSize_72hr: Apredica 72-hour HepG2 Assay for Nuclear Size (AID 2282925); settings: high-content imaging, actives raise or lower the signal
Summary of the method: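 HepG2 cells were exposed to compounds at ten concentrations from 0.39 to 200 uM (duplicate, 0.5% DMSO final) for 72 hr. After fixation in 3.7% formaldehyde, nuclei were stained with Hoechst 33342 (2 ug/mL) and imaged at 20x.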

[2] = ATG_CRE_CIS: Attagene CIS-FACTORIAL HepG2 Assay for human cAMP Responsive Element (CRE) binding protein 3 (AID 2282926); settings: HepG2 CRE cis-reporter, Attagene multiplexed mRNA; actives raise or lower the signal
Summary of the method: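 Transfected HepG2 were treated for 24 hours, then RNA was extracted and reporter cDNA amplified with sequence-specific primers. Labelled fragments were separated by capillary electrophoresis, and the CRE signal was fitted bidirectionally with DMSO as baseline.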

[3] = molecular target: CCAAT/enhancer-binding protein beta (Homo sapiens) (UniProt P17676); assay: ATG_C_EBP_CIS: Attagene CIS-FACTORIAL HepG2 Assay for human CCAAT/Enhancer Binding Protein (C/EBP) beta (AID 2282927); settings: HepG2 Attagene cis-factorial transcription factor reporter; actives raise or lower the signal
Chain of CCAAT/enhancer-binding protein beta (Homo sapiens) (P17676 whole entry, looked up): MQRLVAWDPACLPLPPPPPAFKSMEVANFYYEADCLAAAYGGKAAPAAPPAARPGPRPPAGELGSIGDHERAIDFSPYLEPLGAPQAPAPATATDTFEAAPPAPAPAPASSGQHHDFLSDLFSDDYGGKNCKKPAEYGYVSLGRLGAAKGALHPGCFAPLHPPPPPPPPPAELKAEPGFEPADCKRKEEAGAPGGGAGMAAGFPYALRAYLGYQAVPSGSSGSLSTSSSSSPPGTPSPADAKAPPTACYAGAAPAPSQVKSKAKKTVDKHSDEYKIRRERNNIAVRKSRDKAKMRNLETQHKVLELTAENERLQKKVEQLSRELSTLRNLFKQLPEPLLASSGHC
Summary of the method: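 Following a 24 h incubation with test chemical, transfected HepG2 cells yielded RNA whose reporter transcripts were quantified by RT-PCR and fluorescent capillary electrophoresis, with DMSO serving as baseline for bidirectional fitting.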

[4] = ATG_CMV_CIS: Attagene CIS-FACTORIAL HepG2 Assay for human CMV (Internal Marker) (AID 2282928); settings: HepG2 CMV promoter reporter, transcription factor profiling; actives raise or lower the signal;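 also: endpoint acts as a background internal control marker rather than a target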
Summary of the method: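 Cell system: HepG2, transiently transfected multiple reporter units under cis promoters. Exposure: 24 h. Detection: RT-PCR, FAM labeling, HpaI digestion, capillary electrophoresis. Analysis: bidirectional, DMSO baseline.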

[5] = ATG_DR4_LXR_CIS: Attagene CIS-FACTORIAL HepG2 Assay for human Liver X Receptor (LXR), DR4 submotif (AID 2282929); settings: HepG2 Attagene DR4 cis-reporter, mRNA transcription; actives raise or lower the signal
Summary of the method: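 HepG2, transient MRTU transfection, cis-element (DR4) promoter; 24 h compound exposure; total RNA → oligo(dT) RT → PCR → 6-FAM primer extension → HpaI cut → CE. Gain/loss vs DMSO, bidirectional fit.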

[6] = molecular target: Aryl hydrocarbon receptor (Homo sapiens) (UniProt P35869); assay: ATG_Ahr_CIS: Attagene CIS-FACTORIAL HepG2 Assay for human Aryl Hydrocarbon Receptor (Ahr) (AID 2282930); settings: HepG2 AhR cis-factorial reporter transcription; actives raise or lower the signal
Chain of Aryl hydrocarbon receptor (Homo sapiens) (P35869 whole entry, looked up): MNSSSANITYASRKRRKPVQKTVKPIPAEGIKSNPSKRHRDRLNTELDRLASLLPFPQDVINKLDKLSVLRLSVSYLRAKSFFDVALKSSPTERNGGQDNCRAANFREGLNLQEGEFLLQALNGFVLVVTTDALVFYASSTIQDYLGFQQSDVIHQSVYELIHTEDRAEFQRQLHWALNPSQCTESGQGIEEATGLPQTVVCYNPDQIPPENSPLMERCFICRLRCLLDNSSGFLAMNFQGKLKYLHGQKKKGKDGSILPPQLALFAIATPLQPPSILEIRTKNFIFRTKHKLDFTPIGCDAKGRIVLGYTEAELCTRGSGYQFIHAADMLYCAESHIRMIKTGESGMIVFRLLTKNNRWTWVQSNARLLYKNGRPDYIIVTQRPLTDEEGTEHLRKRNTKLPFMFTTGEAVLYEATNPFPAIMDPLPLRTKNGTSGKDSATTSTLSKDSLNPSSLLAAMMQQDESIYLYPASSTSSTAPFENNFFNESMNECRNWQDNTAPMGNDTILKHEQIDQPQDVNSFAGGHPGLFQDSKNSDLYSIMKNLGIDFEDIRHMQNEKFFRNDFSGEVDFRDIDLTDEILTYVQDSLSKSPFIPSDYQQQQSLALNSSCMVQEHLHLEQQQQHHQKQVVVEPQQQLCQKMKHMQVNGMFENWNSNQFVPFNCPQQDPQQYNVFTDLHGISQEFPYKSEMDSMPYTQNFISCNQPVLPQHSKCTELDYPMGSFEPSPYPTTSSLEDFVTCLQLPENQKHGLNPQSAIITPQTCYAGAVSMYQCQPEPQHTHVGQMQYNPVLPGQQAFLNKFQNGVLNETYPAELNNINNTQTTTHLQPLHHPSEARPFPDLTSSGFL
Summary of the method: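 Values derive from bidirectional fitting against DMSO negative control. Underlying signal: cis-element reporter mRNA in transiently transfected HepG2, harvested 24 h post-dose and measured by RT-PCR plus capillary electrophoresis.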

[7] = ATG_AP_1_CIS: Attagene CIS-FACTORIAL HepG2 Assay for human Activator Protein 1 (AP-1) (AID 2282931); settings: HepG2 Attagene cis-factorial AP-1 reporter mRNA; actives raise or lower the signal
Summary of the method: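 Transient MRTU transfection of HepG2 → 24 h chemical treatment → RNA isolation, RT-PCR, 6-FAM labelling, HpaI digest → capillary electrophoresis. Fit: bidirectional, DMSO negative control.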

[8] = ATG_BRE_CIS: Attagene CIS-FACTORIAL HepG2 Assay for human Bone Morphogenetic Protein (BMP) Response Element (BRE) (AID 2282933); settings: HepG2 BMP response element reporter, Attagene transcription factor profiling; actives raise or lower the signal
Summary of the method: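 After a 24 h chemical treatment, transiently transfected HepG2 cells were lysed for RNA; reporter transcripts were quantified by fluorescent RT-PCR and capillary electrophoresis, normalised to DMSO.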

[9] = molecular target: Retinoic acid receptor alpha (Homo sapiens) (UniProt P10276); assay: ATG_DR5_RAR_CIS: Attagene CIS-FACTORIAL HepG2 Assay for human Retinoic Acid Receptor Alpha (RARE), DR5 submotif (AID 2282934); settings: HepG2 Attagene cis-factorial RARE DR5 reporter, mRNA; actives raise or lower the signal;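 as to AC50: reporter responds to endogenous RAR alpha beta and gamma in HepG2 not RARA alone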
Chain of Retinoic acid receptor alpha (Homo sapiens) (P10276 whole entry, looked up): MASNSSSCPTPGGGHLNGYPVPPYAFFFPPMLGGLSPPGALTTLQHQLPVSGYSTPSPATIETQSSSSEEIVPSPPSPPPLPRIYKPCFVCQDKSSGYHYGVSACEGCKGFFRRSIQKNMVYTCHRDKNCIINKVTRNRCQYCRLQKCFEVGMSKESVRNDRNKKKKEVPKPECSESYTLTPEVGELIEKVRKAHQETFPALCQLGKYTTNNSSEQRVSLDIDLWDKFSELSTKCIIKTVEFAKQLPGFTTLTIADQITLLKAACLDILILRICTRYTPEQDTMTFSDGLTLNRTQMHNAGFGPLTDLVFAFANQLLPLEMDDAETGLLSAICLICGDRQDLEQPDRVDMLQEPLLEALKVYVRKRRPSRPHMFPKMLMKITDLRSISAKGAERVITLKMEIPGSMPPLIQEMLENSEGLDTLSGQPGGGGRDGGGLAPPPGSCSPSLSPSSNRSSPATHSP
Summary of the method: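 Endpoint fitted in both directions relative to DMSO as negative control. It reflects DR5 cis-element reporter mRNA induction in transiently transfected HepG2 cells, measured 24 h after dosing through RT-PCR and fluorescent capillary electrophoresis.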

[10] = molecular target: Transcription factor E2F1 (Homo sapiens) (UniProt Q01094); assay: ATG_E2F_CIS: Attagene CIS-FACTORIAL HepG2 Assay for human E2F Transcription Factor 1 (AID 2282935); settings: HepG2 Attagene cis-reporter, E2F reporter RNA transcripts; actives raise or lower the signal
Chain of Transcription factor E2F1 (Homo sapiens) (Q01094 whole entry, looked up): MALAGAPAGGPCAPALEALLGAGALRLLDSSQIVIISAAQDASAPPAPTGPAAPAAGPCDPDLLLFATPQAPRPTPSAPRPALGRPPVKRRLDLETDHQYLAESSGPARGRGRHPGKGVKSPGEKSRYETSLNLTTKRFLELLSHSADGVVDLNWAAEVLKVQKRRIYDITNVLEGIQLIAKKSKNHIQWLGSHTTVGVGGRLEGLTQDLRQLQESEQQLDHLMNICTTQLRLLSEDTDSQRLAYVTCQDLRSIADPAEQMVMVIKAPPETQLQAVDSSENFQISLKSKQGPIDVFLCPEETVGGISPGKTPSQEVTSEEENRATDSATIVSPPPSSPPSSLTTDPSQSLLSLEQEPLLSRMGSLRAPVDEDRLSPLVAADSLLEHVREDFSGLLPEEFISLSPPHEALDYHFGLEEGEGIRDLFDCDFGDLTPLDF
Summary of the method: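 HepG2 cells transiently transfected with multiplexed cis-element reporter units, dosed for 24 h. Reporter mRNA measured by RT-PCR, 6-FAM primer-extension labeling, HpaI digestion and capillary electrophoresis; bidirectional fit versus DMSO baseline.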

[11] = ATG_E_Box_CIS: Attagene CIS-FACTORIAL HepG2 Assay for human Enhancer Box (E-box) (AID 2282936); settings: HepG2 E-box cis-reporter transcription, actives raise or lower the signal
Summary of the method: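 HepG2 cells transiently transfected with multiplexed cis-element reporter units sensing endogenous transcription factor activity; 24 h compound exposure. Reporter mRNA measured by RT-PCR, 6-FAM primer extension, HpaI digestion and capillary electrophoresis; bidirectional fit versus DMSO.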

[12] = ATG_M_61_CIS: Attagene CIS-FACTORIAL HepG2 Assay for M61 Transcription Factor (Internal Marker) (AID 2282937); settings: HepG2 Attagene CIS-FACTORIAL M61 internal marker reporter; actives raise or lower the signal
Summary of the method: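 Human liver HepG2, transient MRTU transfection (cis promoter elements), 24 h compound. Total RNA → oligo(dT) RT → PCR → FAM label → HpaI → CE. Internal background marker; bidirectional fitting, DMSO = baseline.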

[13] = ATG_EGR_CIS: Attagene CIS-FACTORIAL HepG2 Assay for human Early Growth Response 1 (EGR1) (AID 2282938); settings: HepG2 Attagene CIS-FACTORIAL EGR reporter mRNA; actives raise or lower the signal
Summary of the method: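 Transient transfection of human HepG2 with multiple cis-regulated reporter units, chemical exposure 24 h, total RNA isolated. Reverse transcription, PCR, fluorescent labelling and capillary electrophoresis quantify reporter transcripts; activity fitted bidirectionally against DMSO.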

[14] = ATG_ERE_CIS: Attagene CIS-FACTORIAL HepG2 Assay for Estrogen Response Element (ERE) (AID 2282940); settings: HepG2 ERE cis-reporter, Attagene RNA transcript; actives raise or lower the signal
Summary of the method: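 Measuring endogenous transcription factor output, the assay doses transfected HepG2 cells for 24 hours and quantifies reporter transcripts by fluorescent RT-PCR and capillary electrophoresis, with DMSO as baseline.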

[15] = ATG_Ets_CIS: Attagene CIS-FACTORIAL HepG2 Assay for human Erythroblast Transformation Specific (ETS) (AID 2282941); settings: HepG2 ETS cis-reporter transcription, actives raise or lower the signal
Summary of the method: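 After transient cis-reporter transfection, HepG2 cells receive test chemical for 24 h. Reporter mRNA levels, measured by RT-PCR and capillary electrophoresis fluorescence, are analysed bidirectionally relative to the DMSO baseline.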

[16] = molecular target: Hepatocyte nuclear factor 3-beta (Homo sapiens) (UniProt Q9Y261); assay: ATG_FoxA2_CIS: Attagene CIS-FACTORIAL HepG2 Assay for human Forkhead box A2 (FOXA2) (AID 2282942); settings: HepG2 cis-reporter transcription factor activity, 24 h; actives raise or lower the signal
Chain of Hepatocyte nuclear factor 3-beta (Homo sapiens) (Q9Y261 whole entry, looked up): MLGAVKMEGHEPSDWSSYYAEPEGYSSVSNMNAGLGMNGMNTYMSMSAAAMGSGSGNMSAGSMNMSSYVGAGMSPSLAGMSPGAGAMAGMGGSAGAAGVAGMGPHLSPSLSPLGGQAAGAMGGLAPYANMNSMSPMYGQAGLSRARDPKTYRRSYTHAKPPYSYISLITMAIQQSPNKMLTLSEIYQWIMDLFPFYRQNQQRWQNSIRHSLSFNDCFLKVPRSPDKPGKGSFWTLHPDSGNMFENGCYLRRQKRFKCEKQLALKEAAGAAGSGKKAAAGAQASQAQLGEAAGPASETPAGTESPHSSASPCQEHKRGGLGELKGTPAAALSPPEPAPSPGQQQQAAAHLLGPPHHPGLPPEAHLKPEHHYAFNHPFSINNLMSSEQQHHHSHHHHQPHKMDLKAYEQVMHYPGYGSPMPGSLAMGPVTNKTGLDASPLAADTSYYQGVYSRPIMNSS
Summary of the method: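 Transient MRTU transfection of HepG2 liver cells; 24 h treatment; total RNA → oligo(dT) RT → PCR → FAM primer extension → HpaI cut → CE. Bidirectional fit vs DMSO.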

[17] = ATG_FoxO_CIS: Attagene CIS-FACTORIAL HepG2 Assay for human Forkhead box O (FoxO) (AID 2282943); settings: HepG2 Attagene cis-reporter, FoxO element, mRNA; actives raise or lower the signal
Summary of the method: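 Values reflect reporter mRNA induction or loss in HepG2 cells 24 h post-dosing, fitted bidirectionally with DMSO as negative control and baseline. Detection used RT-PCR and fluorescence capillary electrophoresis.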

[18] = ATG_GATA_CIS: Attagene CIS-FACTORIAL HepG2 Assay for human GATA Binding Protein (AID 2282944); settings: HepG2 GATA cis-element reporter, Attagene multiplex mRNA; actives raise or lower the signal
Summary of the method: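 Measures endogenous transcription factor-driven reporter mRNA in HepG2 cells transiently carrying cis-regulated constructs. 24 h dosing; RNA via oligo(dT) reverse transcription, PCR, HpaI digestion, capillary electrophoresis; fitted relative to DMSO.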

[19] = ATG_M_19_CIS: Attagene CIS-FACTORIAL HepG2 Assay for M19 Transcription Factor (Internal Marker) (AID 2282939); settings: HepG2 Attagene CIS-FACTORIAL M19 internal marker reporter; actives raise or lower the signal
Summary of the method: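 In this multiplexed cell assay, transiently transfected HepG2 reporter units report endogenous transcription-factor activity; after 24 hours of treatment, labelled reporter cDNA fragments are quantified by capillary electrophoresis and fitted bidirectionally against DMSO.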

Measured: AC50

ClC1=C(Cl)C(Cl)(Cl)C(Cl)=C1Cl
inactive: [1] | [2] | [3] | [4] | [5] | [6] | [7] | [8] | [9] | [10] | [11] | [12] | [14] | [16] | [17] | [18]
active: [2] 11.9 µM | [3] 16.9 µM | [4] 11.1 µM | [5] 6.59 µM | [6] 8.81 µM | [9] 21.4 µM | [11] 6.36 µM | [13] 17.8 µM and 6.6 µM | [15] 17.7 µM and 16.2 µM | [17] 16.1 µM

CCCOC(=O)c1ccc(O)cc1
inactive: [1] | [2] | [3] | [4] | [5] | [6] | [7] | [8] | [9] | [10] | [11] | [12] | [13] | [19] | [16] | [17] | [18]
active: [2] 171 µM | [4] 121 µM | [5] 26.1 µM | [7] 48.2 µM | [8] 79.3 µM | [9] 25.2 µM | [13] 157 µM | [14] 6.06 µM and 16 µM
